# Measured values from the supplement of paper PMC8728848.
# The full list was thinned out, with the strongest signals kept by preference.
# How the values were obtained:
# Assay in all cases: glycan array binding signal (z-score within array); higher = stronger binding
# Conditions in all cases: glycan notation: IUPAC condensed, linker removed
# [1] = target: Fuc(a1-2)Gal(b1-4)GlcNAc
# Method in brief: (§1)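 Columns mapping to the same glycan were averaged after glycan names were converted to IUPAC-condensed notation. The data come from 3228 arrays in the Consortium for Functional Glycomics database, limited to those with an available protein sequence. Binding is reported as a within-array Z-score averaged across arrays of one protein sequence and across linkers.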
# [2] = target: Fuc(a1-2)Gal(b1-4)GlcNAc(b1-3)Gal(b1-4)GlcNAc(b1-3)Gal(b1-4)GlcNAc
# Method in brief: as §1
# [3] = target: Fuc(a1-2)Gal(b1-4)[Fuc(a1-3)]GlcNAc
# Method in brief: as §1
# [4] = target: Fuc(a1-2)Gal6S(b1-4)Glc
# Method in brief: as §1
# [5] = target: Fuc(a1-2)Gal6S(b1-4)GlcNAc
# Method in brief: as §1
# [6] = target: Fuc(a1-2)[Gal(a1-3)]Gal(b1-4)GlcNAc
# Method in brief: as §1
# [7] = target: Fuc(a1-2)[GalNAc(a1-3)]Gal(b1-3)GlcNAc(b1-2)Man(a1-3)[Fuc(a1-2)[GalNAc(a1-3)]Gal(b1-3)GlcNAc(b1-2)Man(a1-6)]Man(b1-4)GlcNAc(b1-4)GlcNAc
# Method in brief: as §1
# [8] = target: Fuc(a1-2)[GalNAc(a1-3)]Gal(b1-4)GlcNAc
# Method in brief: as §1
# [9] = target: Fuc(a1-3)[Gal(b1-4)]GlcNAc(b1-2)Man(a1-6)[Gal(b1-4)GlcNAc(b1-2)Man(a1-3)]Man(b1-4)GlcNAc(b1-4)GlcNAc
# Method in brief: as §1
# [10] = target: Gal(a1-3)Gal(b1-3)GlcNAc(b1-2)Man(a1-3)[Gal(a1-3)Gal(b1-3)GlcNAc(b1-2)Man(a1-6)]Man(b1-4)GlcNAc(b1-4)GlcNAc
# Method in brief: as §1
# [11] = target: Gal(a1-4)Gal(b1-3)GlcNAc(b1-2)Man(a1-3)[Gal(a1-4)Gal(b1-3)GlcNAc(b1-2)Man(a1-6)]Man(b1-4)GlcNAc(b1-4)GlcNAc
# Method in brief: as §1
# [12] = target: Gal(a1-4)Gal(b1-4)GlcNAc(b1-2)Man(a1-3)[Gal(a1-4)Gal(b1-4)GlcNAc(b1-2)Man(a1-6)]Man(b1-4)GlcNAc(b1-4)GlcNAc
# Method in brief: as §1
# [13] = target: Gal(b1-3)Gal
# Method in brief: as §1
# [14] = target: Gal(b1-3)Gal(b1-4)GlcNAc
# Method in brief: as §1
# [15] = target: Gal(b1-3)GalNAc(a1-3)[Fuc(a1-2)]Gal(b1-4)GlcNAc
# Method in brief: as §1
# [16] = target: Gal(b1-3)GlcNAc(b1-3)Gal(b1-4)GlcNAc(b1-6)[Gal(b1-3)GlcNAc(b1-3)]Gal(b1-4)Glc
# Method in brief: as §1
# [17] = target: Gal(b1-4)GlcNAc(a1-6)Gal(b1-4)GlcNAc
# Method in brief: as §1
# [18] = target: Gal(b1-4)GlcNAc(b1-2)Man(a1-3)[GlcNAc(b1-2)Man(a1-6)]Man(b1-4)GlcNAc(b1-4)GlcNAc
# Method in brief: as §1
# [19] = target: Gal3S(b1-4)[Fuc(a1-3)]Glc
# Method in brief: as §1
# [20] = target: GlcNAc(a1-4)Gal(b1-4)GlcNAc(b1-3)Gal(b1-4)Glc
# Method in brief: as §1
# [21] = target: GlcNAc(b1-2)[GlcNAc(b1-4)]Man(a1-3)[GlcNAc(b1-2)Man(a1-6)]Man(b1-4)GlcNAc(b1-4)GlcNAc
# Method in brief: as §1
# [22] = target: GlcNAc(b1-3)Gal(b1-4)GlcNAc
# Method in brief: as §1
# [23] = target: GlcNAc(b1-3)[GlcNAc(b1-4)][GlcNAc(b1-6)]GlcNAc
# Method in brief: as §1
# [24] = target: Man(a1-2)Man(a1-3)[Man(a1-2)Man(a1-6)]Man
# Method in brief: as §1
# [25] = target: Man(a1-2)Man(a1-3)[Man(a1-2)Man(a1-6)]Man(a1-6)[Man(a1-2)Man(a1-2)Man(a1-3)]Man
# Method in brief: as §1
# [26] = target: Neu5Ac(a2-3)Gal(b1-3)GlcNAc(b1-2)Man(a1-3)[Neu5Ac(a2-3)Gal(b1-3)GlcNAc(b1-2)Man(a1-6)]Man(b1-4)GlcNAc(b1-4)GlcNAc
# Method in brief: as §1
# [27] = target: Neu5Ac(a2-3)Gal(b1-3)GlcNAc(b1-3)Gal(b1-3)GlcNAc
# Method in brief: as §1
# [28] = target: Neu5Ac(a2-3)Gal(b1-3)GlcNAc(b1-3)Gal(b1-4)GlcNAc
# Method in brief: as §1
# [29] = target: Neu5Ac(a2-3)Gal(b1-3)[Neu5Ac(a2-3)Gal(b1-4)]GlcNAc
# Method in brief: as §1
# [30] = target: Neu5Ac(a2-3)Gal(b1-4)GlcNAc(b1-2)Man(a1-3)[GlcNAc(b1-2)Man(b1-4)GlcNAc(b1-2)Man(a1-6)]Man(b1-4)GlcNAc(b1-4)GlcNAc
# Method in brief: as §1
# [31] = target: Neu5Ac(a2-3)Gal(b1-4)GlcNAc(b1-2)Man(a1-3)[Neu5Ac(a2-6)Gal(b1-4)GlcNAc(b1-2)Man(a1-6)]Man(b1-4)GlcNAc(b1-4)GlcNAc
# Method in brief: as §1
# [32] = target: Neu5Ac(a2-3)Gal(b1-4)[Fuc(a1-3)]GlcNAc(b1-3)Gal(b1-4)[Fuc(a1-3)]GlcNAc(b1-3)Gal(b1-4)[Fuc(a1-3)]GlcNAc
# Method in brief: as §1
# [33] = target: Neu5Ac(a2-6)Gal(b1-4)Glc
# Method in brief: as §1
# [34] = target: Neu5Ac(a2-6)Gal(b1-4)GlcNAc(b1-3)Gal(b1-4)GlcNAc(b1-3)Gal(b1-4)GlcNAc
# Method in brief: as §1
# [35] = target: Neu5Ac(a2-6)Gal(b1-4)GlcNAc(b1-3)GalNAc
# Method in brief: as §1
# [36] = target: Neu5Ac(a2-6)GalNAc(b1-4)GlcNAc
# Method in brief: as §1
binder,measurement,setting,value
"Mincle (Homo sapiens), Q9ULY5 (protein) MNSSKSSETQCTERGCFSSQMFLWTVAGIPILFLSACFITRCVVTFRIFQTCDEKKFQLPENFTELSCYNYGSGSVKNCCPLNWEYFQSSCYFFSTDTISWALSLKNCSAMGAHLVVINSQEEQEFLSYKKPKMREFFIGLSDQVVEGQWQWVDGTPLTKSLSFWDVGEPNNIATLEDCATMRDSSNPRQNWNDVTCFLNYFRICEMVGINPLNKGKSL",glycan array binding signal (z-score),[1],-0.329
same,glycan array binding signal (z-score),[2],0.144
same,glycan array binding signal (z-score),[3],-0.37
same,glycan array binding signal (z-score),[4],-0.325
same,glycan array binding signal (z-score),[5],-0.106
same,glycan array binding signal (z-score),[6],-0.111
same,glycan array binding signal (z-score),[7],0.062
same,glycan array binding signal (z-score),[8],-0.289
same,glycan array binding signal (z-score),[9],5.4
same,glycan array binding signal (z-score),[10],4.69
same,glycan array binding signal (z-score),[11],0.054
same,glycan array binding signal (z-score),[12],3.26
same,glycan array binding signal (z-score),[13],-0.357
same,glycan array binding signal (z-score),[14],-0.566
same,glycan array binding signal (z-score),[15],-0.127
same,glycan array binding signal (z-score),[16],6.4
same,glycan array binding signal (z-score),[17],-0.484
same,glycan array binding signal (z-score),[18],0.969
same,glycan array binding signal (z-score),[19],-0.146
same,glycan array binding signal (z-score),[20],-0.295
same,glycan array binding signal (z-score),[21],-0.194
same,glycan array binding signal (z-score),[22],-0.245
same,glycan array binding signal (z-score),[23],-0.38
same,glycan array binding signal (z-score),[24],0.813
same,glycan array binding signal (z-score),[25],5
same,glycan array binding signal (z-score),[26],-0.71
same,glycan array binding signal (z-score),[27],-0.197
same,glycan array binding signal (z-score),[28],-0.575
same,glycan array binding signal (z-score),[29],-0.483
same,glycan array binding signal (z-score),[30],3.33
same,glycan array binding signal (z-score),[31],2.53
same,glycan array binding signal (z-score),[32],-0.324
same,glycan array binding signal (z-score),[33],-0.181
same,glycan array binding signal (z-score),[34],-0.394
same,glycan array binding signal (z-score),[35],0.372
same,glycan array binding signal (z-score),[36],-0.184
